The campaign covered roughly 5,500 compounds. About 2,000 (36%) were called active. Roughly 18% stayed inconclusive and do not appear here. No stated cut-off is given here; in the data, active means normalized growth mostly below about 0.91 (no sharp cut-off); inconclusive means no clear call, values can overlap the other calls; inactive means mostly above about 0.92. Some of the results follow.
Assay: chemical genetic growth profiling, strain panel (AID 1159580);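 further: tested at 20 µM; growth read once vehicle control cultures reached saturation at 30 °C; 1 = growth at the plate median or of vehicle wells; lower values mean less growth of the strain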
Details: growth OD

Measured: normalized growth

COC(=O)c1ccc2c(c1)N(C)S(=O)(=O)CC2=O
inactive: S. cerevisiae deletion strains, locus YBR229C, strain ROT2, hits give low values 0.998 | S. cerevisiae deletion strains, locus YDL101C, strain DUN1, hits give low values 0.964 | S. cerevisiae deletion strains, locus YDR150W, strain NUM1, hits give low values 0.997 | S. cerevisiae deletion strains, locus YEL061C, strain CIN8, hits give low values 0.975 | S. cerevisiae deletion strains, locus YGR078C, strain PAC10, hits give low values 1 | S. cerevisiae deletion strains, locus YHR030C, strain SLT2, hits give low values 0.994 | S. cerevisiae deletion strains, locus YHR087W, strain rtc3, hits give low values 1 | S. cerevisiae deletion strains, locus YJR043C, strain POL32, hits give low values 1.02 | S. cerevisiae deletion strains, locus YJR075W, strain HOC1, hits give low values 1.01 | S. cerevisiae deletion strains, locus YLR039C, strain RIC1, hits give low values 0.989 | S. cerevisiae deletion strains, locus YLR058C, strain SHM2 (second series), hits give low values 1.01 | S. cerevisiae deletion strains, locus YLR085C, strain ARP6, hits give low values 0.853 | S. cerevisiae deletion strains, locus YLR262C, strain YPT6, hits give low values 0.998 | S. cerevisiae deletion strains, locus YML094W, strain GIM5, hits give low values 1 | S. cerevisiae deletion strains, locus YMR219W, strain ESC1, hits give low values 0.996 | S. cerevisiae deletion strains, locus YMR263W, strain SAP30, hits give low values 0.994 | S. cerevisiae deletion strains, locus YMR307W, strain GAS1, hits give low values 0.872 | S. cerevisiae deletion strains, locus YNL128W, strain TEP1, hits give low values 1.01 | S. cerevisiae deletion strains, locus YNL153C, strain GIM3, hits give low values 0.932 | S. cerevisiae deletion strains, locus YNL298W, strain CLA4 (second series), hits give low values 0.987 | S. cerevisiae deletion strains, locus YNL322C, strain KRE1, hits give low values 0.993 | S. cerevisiae deletion strains, locus YNR030W, strain Alg12, hits give low values 0.987 | S. cerevisiae deletion strains, locus YPL055C, strain LGE1, hits give low values 0.99 | S. cerevisiae deletion strains, locus YPL241C, strain CIN2, hits give low values 0.936 | S. cerevisiae deletion strains, locus YPR135W, strain CTF4, hits give low values 1.03 | S. cerevisiae strains, strain wild type, hits give low values 1.01
